NPSR antag: blocks cAMP signaling of the human neuropeptide S receptor. Q6W5P4. CHO-NPSR cells, cAMP TR-FRET, antagonist mode. Potency, µM (series often up to 38.3 µM), actives largely listed as inhibitors. hit rate 1% among 220,000; further: nearly all actives have a fitted effect of over 50% in size
Target sequence (Q6W5P4 whole entry, looked up): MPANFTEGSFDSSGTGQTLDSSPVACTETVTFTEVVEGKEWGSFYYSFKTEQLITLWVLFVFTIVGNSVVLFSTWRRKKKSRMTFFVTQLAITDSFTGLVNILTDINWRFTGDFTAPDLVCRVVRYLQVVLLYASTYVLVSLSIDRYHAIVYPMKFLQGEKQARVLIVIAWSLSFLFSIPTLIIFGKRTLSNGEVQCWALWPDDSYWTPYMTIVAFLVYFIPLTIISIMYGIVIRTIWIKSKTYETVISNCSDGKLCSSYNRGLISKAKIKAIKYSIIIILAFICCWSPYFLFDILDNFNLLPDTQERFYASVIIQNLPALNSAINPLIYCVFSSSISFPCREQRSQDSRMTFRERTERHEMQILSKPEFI
ALDH1A1 block: ALDH1A1 (human) enzyme inhibition; Purified ALDH1A1, NADH fluorescence, propionaldehyde substrate; Potency, µM (doses to about 75.3 µM), most hits filed as inhibitors; hit rate 7.3% among 220,000; P00352; active means well fitted inhibition curve with a large enough effect, not every such curve was filed as active; inconclusive means small, poorly fitted or top-dose-only effect, or another doubt; inactive means no such curve, though single readings can be large or run the other way
HPGD block: blocks human HPGD enzyme activity; P15428; purified HPGD, NADH fluorescence kinetic, PGE2 substrate; Potency, µM, most hits filed as inhibitors; hit rate 4.3% among 150,000; AID 894; active means well fitted inhibition curve with a large enough effect, not every such curve was filed as active; inconclusive means small, poorly fitted or top-dose-only effect, or another doubt; inactive means no such curve, though single readings can be large or run the other way
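NADH formation kinetics: reaction with 30 uM PGE2 and 1 mM NAD+ (final), 20 nM enzyme, Tris-HCl pH 8 with Tween 20, after 15 min compound preincubation at room temperature. Fluorescence change, last versus first of five reads.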
12-hLO inh: blocks human 12-lipoxygenase activity; P18054; purified 12-hLO, xylenol orange hydroperoxide absorbance; Potency, µM (doses to about 57.1 µM), hits mostly inhibitors; hit rate 0.12% among 150,000; AID 1452; further: nearly all actives have a fitted effect of over 55% in size
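Hydroperoxide output read as Fe(III)-xylenol orange absorbance, 573-to-405 nm ratio, after 30 min reaction with 40 uM arachidonic acid. Enzyme: 150 nM purified human 12hLO, 15 min compound preincubation; 25 mM Hepes pH 7.0, room temperature.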
IMPase Li cell: membrane-permeable IMPase blocker, potentiated with lithium; CHO-M1 cells, IP1 TR-FRET (IP-One), carbachol + lithium; hit rate 0.35% among 210,000; Potency, µM (doses to about 59.4 µM), actives largely listed as inhibitors;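 further: IP1 builds up when IMPase is blocked and the TR-FRET signal falls; nearly all actives have a fitted effect of over 50% in size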
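CHO-M1, 2000 cells/well, 16–30 h culture; cpd + low Li+, 30 min 37C; lysis with d2-IP1/Eu-anti-IP1 Ab, 10 min RT; TR-FRET 665/620 ratio and 620 channel; AC50 via Hill.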
IMPase cell inh: membrane-permeable compound that blocks inositol monophosphatase | P97697 | CHO-M1 cells, IP1 accumulation, HTRF TR-FRET ratio | inhibition (IP1 accumulation), % at 46.1 µM | 120,000 tested, under 10 active | AID 901; active means well fitted curve in the direction sought with a large enough effect in the signal ratio, not every such curve was filed as active; inconclusive means small, poorly fitted or top-dose-only effect, or a change in a side signal; inactive means no such curve, though single readings can be large or run the other way; the % refers to the signal ratio;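 further: cells stimulated with carbachol in lithium chloride buffer; higher means more IMPase inhibition seen as more IP1 and lower FRET ratio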
Target sequence (P97697 whole entry, looked up): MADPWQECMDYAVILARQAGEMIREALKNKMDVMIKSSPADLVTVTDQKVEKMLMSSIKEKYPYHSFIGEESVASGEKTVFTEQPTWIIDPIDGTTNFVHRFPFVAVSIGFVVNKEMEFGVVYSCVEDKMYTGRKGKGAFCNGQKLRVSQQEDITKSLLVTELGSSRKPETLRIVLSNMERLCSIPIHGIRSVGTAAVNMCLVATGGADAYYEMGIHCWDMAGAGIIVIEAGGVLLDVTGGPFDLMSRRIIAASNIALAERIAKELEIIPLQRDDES
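Seeded CHO-M1 cells were dosed with compound at up to 46 uM, stimulated with carbachol for 30 min, then lysed in IP-One detection reagents. Higher IP1 lowers the TR-FRET signal.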
Of the large screens only hits and unclear results are named; the others gave an inactive call. An excerpt weighted towards active compounds, which were near 8.9% of everything screened. Unless noted, the call rests on the fitted dose curve; in most records, active means well fitted curve in the direction sought with a large enough effect; inconclusive means small, poorly fitted or top-dose-only effect, or another doubt; inactive means no such curve, though single readings can be large; an effect the other way counts as inactive or inconclusive.

O=[N+]([O-])c1ccc2[nH]nc(-c3ccccc3)c2c1	HPGD block 14.1µM (no result: IMPase cell inh)
O=C1SCC(c2ccc(Cl)cc2Cl)=NN1Cc1nnc(-c2ccccc2)o1	HPGD block 32µM (no result: IMPase cell inh)
COc1cccc(-c2nc(S(=O)(=O)c3ccccc3)c(NCc3ccccc3)o2)c1	none (no result: NPSR antag, ALDH1A1 block, HPGD block, 12-hLO inh, IMPase Li cell)
O=C(CCc1nc(-c2ccccc2)no1)NC1CCCCC1	ALDH1A1 block inconclusive, HPGD block 18µM
O=C(NC(=S)Nc1ccc(S(=O)(=O)N2CCCC2)cc1)C1CCC1	ALDH1A1 block inconclusive (no result: IMPase cell inh)
Cc1ccc(C2=[N+]([O-])C3(CCCCC/C3=N\NC(N)=S)N(O)C2(C)C)o1 (configuration not stated)	none
CC(C)COC(=O)c1nnsc1NC(=O)Nc1ccccc1	none
CCCCc1c(O)nc2sc3cc(OC)ccc3n2c1=O	HPGD block 16µM
CC(C)NC(=O)c1ccc(C2SCC(=O)N2Cc2ccccc2)cc1 (configuration not stated)	HPGD block 3.2µM
Cc1ccc(C2C(C(=O)c3ccco3)=C(O)C(=O)N2c2nnc(C)s2)cc1 (configuration not stated)	IMPase Li cell 10µM, IMPase cell inh inconclusive
COc1cc([N+](=O)[O-])cc2sc(NC(=O)C(C)(C)C)nc12	none (no result: HPGD block, 12-hLO inh, IMPase cell inh)
COc1ccc(/C=C2\NC(=S)N(CC3CCCO3)C2=O)c(OC)c1C (configuration not stated)	ALDH1A1 block 0.45µM
CN(C)/C=C/C(=O)/C=C/c1cn(-c2ncc(C(F)(F)F)cc2Cl)c2ccccc12	NPSR antag inconclusive, HPGD block 14µM
CCCCN(CC)CCNC(=O)CN(C)S(=O)(=O)c1ccc2c(c1)c(=O)n(C)c(=O)n2C	none
O=C(/C=C/c1ccc2c(c1)OCO2)Nc1c(C(=O)O)[nH]c2ccccc12	ALDH1A1 block inconclusive, HPGD block 15.8µM
CCOC(=O)N1CCN(c2cc(C)c(C(C)=O)cc2F)CC1	ALDH1A1 block inconclusive
CCN(CC)CCNC(=O)CS(=O)Cc1nc(-c2ccccc2Cl)oc1C (configuration not stated)	none
COc1ccc(CCN2C(=O)CN(Cc3ccccc3)CC2=O)cc1OC	none (no result: IMPase cell inh)
COC(=O)Cn1c(=O)cnc2ccccc21	ALDH1A1 block inconclusive
COc1c(O)c(O)cc2c1oc1c3cc(C)ccc3oc(=O)c21	HPGD block 14µM, 12-hLO inh inconclusive (no result: NPSR antag, IMPase cell inh)
Cc1ccc(-c2nc3ccc(NS(=O)(=O)c4ccccc4)cc3[nH]2)o1	ALDH1A1 block 8.91µM
O=C1c2ccccc2NC(c2ccc(O)cc2)N1Cc1ccco1 (configuration not stated)	ALDH1A1 block inconclusive, HPGD block inconclusive
COc1ccccc1OCC(=O)Nc1ccc2c(c1)C(=O)N(CC1CCCO1)C2=O (configuration not stated)	ALDH1A1 block 4.5µM (no result: HPGD block, 12-hLO inh, IMPase cell inh)
COc1cccc2cc(C(=O)C3=C(O)C(=O)N(CCN(C)C)C3c3ccc(Cl)cc3)oc12 (configuration not stated)	none (no result: ALDH1A1 block, HPGD block, 12-hLO inh, IMPase Li cell, IMPase cell inh)
COc1ccc(OC)c(-n2nnnc2SCC(=O)Nc2ccc(C(=O)N3CCCCC3)cc2)c1	ALDH1A1 block 1.4µM, HPGD block 0.35µM
COc1ccc(S(=O)(=O)N(Cc2ccccc2)Cc2nc3ccccc3c(=O)[nH]2)cc1	ALDH1A1 block 6.3µM
COc1ccccc1CNC(=O)CSC1=NCCS1	ALDH1A1 block inconclusive (no result: HPGD block, 12-hLO inh, IMPase cell inh)
COc1ccc(C(=O)Nc2ccc(S(=O)(=O)Nc3cc(C)nc(C)n3)cc2)cc1OC	ALDH1A1 block 10µM (no result: HPGD block, 12-hLO inh, IMPase cell inh)
CCOc1ccc2nc(SCC(=O)N3CCN(C(=O)c4ccco4)CC3)sc2c1	ALDH1A1 block inconclusive
O=c1[nH]ccc2c(O)cccc12	ALDH1A1 block inconclusive, HPGD block inconclusive
Nn1c(SCC(=O)Nc2ccc3c(c2)OCO3)nnc1C1CCCCC1	none
COc1cc(-c2cc(C(=O)O)c3c(OC)c(OC)c(OC)cc3n2)ccc1O	ALDH1A1 block inconclusive
O=C(NCc1ccccc1F)C1CCN(C(=O)c2sccc2-n2cccc2)CC1	ALDH1A1 block 2.51µM (no result: HPGD block, 12-hLO inh, IMPase cell inh)
CCOc1ccc(C=Nc2cccc3ncccc23)cc1	ALDH1A1 block 18µM (no result: HPGD block, 12-hLO inh, IMPase cell inh)
CC(=O)c1sc(NC(=O)COc2ccc(C(C)C)c(C)c2)nc1C	NPSR antag inconclusive, IMPase Li cell 11µM (no result: HPGD block, 12-hLO inh, IMPase cell inh)
CCOCCCNS(=O)(=O)c1ccc(OC)c(Cl)c1Cl	ALDH1A1 block 2.2µM
O=C(c1ccc(Cl)cc1)c1cnc(Nc2ccccc2Cl)s1	none
Oc1ccc2c(c1-c1c(O)c(Br)cc3c1CCCC3)CCCC2	none (no result: NPSR antag, 12-hLO inh, IMPase cell inh)
Cc1csc(Sc2nc3c(c(=O)[nH]c(=O)n3C)n2Cc2ccccc2Cl)n1	ALDH1A1 block inconclusive (no result: HPGD block, IMPase Li cell)
Clc1ccccc1-c1nc(Nc2ccncc2)c2ccccc2n1	ALDH1A1 block inconclusive (no result: NPSR antag, HPGD block, 12-hLO inh, IMPase cell inh)
COC(=O)Nc1ccc(S(=O)(=O)N2CCCCC2)cc1	none
CCOC(=O)c1c(C)n(C)c2ccc(OC)c(NS(=O)(=O)c3ccc(Cl)s3)c12	none
CCOc1ccccc1OCCCC(=O)N(C)CC(=O)Nc1cc(C)ccc1C	none (no result: HPGD block, 12-hLO inh, IMPase cell inh)
Cn1ncc(C#N)c1/N=C/N1CCCCCC1	none
O=Cc1ccc2oc3nc4n(c(=O)c3c(=O)c2c1)CCCS4	ALDH1A1 block 2.5µM, HPGD block inconclusive
Cc1c(NC(=O)c2ccccc2N)cccc1C(=O)O	none (no result: HPGD block, IMPase Li cell)
CC(=O)c1cc2c(cc1NC(=O)CCc1ccccc1)OCO2	ALDH1A1 block inconclusive
COc1cccc(C(=O)/C=C/Nc2cc(C)ccc2O)c1	NPSR antag inconclusive, ALDH1A1 block 25.1µM, HPGD block inconclusive
Cc1ccc([N+](=O)[O-])c(OCCCN2CCCCCC2)c1	ALDH1A1 block inconclusive (no result: HPGD block, 12-hLO inh, IMPase cell inh)
CCN(CC)C(=O)C1CCCN(Cc2ccccc2C(F)(F)F)C1 (configuration not stated)	ALDH1A1 block 3.5µM
CC1CCCN(C(=O)C2CCN(CCCc3ccccc3)CC2)C1 (configuration not stated)	none
COc1cc(C=O)ccc1OCCCOc1ccccc1[N+](=O)[O-]	HPGD block 20µM (no result: IMPase cell inh)
Cc1ccc(NC(=S)NCC2CCCO2)cc1C (configuration not stated)	ALDH1A1 block inconclusive

Compound activity deposited in PubChem BioAssay by National Center for Advancing Translational Sciences (NCATS).
